This is part of a sample that, as a whole, favours compounds with a hit. Of some 83,000 tested, about 20% had one in any assay.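 Single-concentration screen, 48 h exposure, 96-well plates. Endpoint: percent growth. Below 10 = active.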 A number with no mark means an inactive call. Active and inactive are the calls of the source.

This assay deals with T-47D breast. The experiment in a line: NCI-60 one-dose screen, 48 h (100 = growth as untreated, 0 = no growth, -100 = all killed). The settings on record: 10 µM unless noted. As for the experimental part:
Growth inhibition of the T-47D human tumor cell line is measured as a screen for anti-cancer activity. Cells are grown in 96 well plates and exposed to the test compound for 48 hours. Compounds are tested at a single concentration, which is 10^-5 M for most compounds. The reported endpoint is percent growth (GI% or GIPRCNT), where numbers from 0 - 100% represent growth inhibition, and numbers from -100% - 0 represent cell death. For example, a value of 40 represents 60% growth inhibition. A value of 0 means no net growth occurred over the course of the experiment. A value of -40 indicates 40% of cells at the beginning of the experiment died by the end of the experiment. A value of -100 means all cells are dead at the end of the experiment.
NCI-60 Human Tumor Cell Lines Screen was performed using the standard one-dose NCI protocol, which is described in more detail at https://dtp.cancer.gov/discovery_development/nci-60/default.htm.
Compounds with GIPRCNT values below 10 were considered active. Activity score was based on GIPRCNT using the following formula: […]
Score is 0 for GIPRCNT values of 100 or above, 50 for GIPRCNT values of 0, and 100 for GIPRCNT values of -100.
For `CSc1nc(N)c2c(n1)NC(c1ccccc1)C1CCc3ccccc3C1=N2` (stereo not given), the growth was 33.5%.

As for `CCN1C(=O)N(CC)C2C1NN=c1s/c(=C\c3ccccc3)c(=O)n12` (stereo not given), the growth was 70.8%.

For the compound `COc1ccc(-c2nc(SCCC(C)C)nc(N/N=C(/C)c3ccc(N)cc3)c2C#N)cc1`, the growth is 85%.

As for `COC(=O)c1nc(-c2ccccc2)oc1S(=O)(=O)N1CCN(c2ccc(OC)cc2)CC1`, the growth is 59%.

With `O=C1c2c(c3c4cccnc4[nH]c3c3ccc4ccccc4c23)C(=O)N1O`, the growth was 40.7%.

Consider `COc1ccc(Cn2cc3c(c2)-c2oncc2CC3)cc1`, for which the growth is 51.6%.

Regarding `CC(=O)O[C@H]1C[C@@]2(C)[C@@H](C[C@@H](O)[C@H]3[C@@]4(C)CC[C@H](N5CCCC5)[C@@H](C)[C@@H]4CC[C@@]32C)/C1=C(\CCC=C(C)C)C(=O)O`, the growth is 103%.

`CC/C(=C(/c1ccc(Cl)cc1)c1ccc(OCCCN(C)C)cc1)c1ccc(OC)cc1`: the growth is 51.1%.

Turning to `Cn1cc(-c2ccc3occ(-c4cccc(-c5ccncc5)c4)c3n2)cn1`, the growth was -6.42% (active).

For the compound `CC(C)(C)[C@H](OCc1cn([C@H]2C[C@@H](O)[C@@H](CO)O2)c(=O)[nH]c1=O)c1ccc(C#Cc2ccccc2)cc1[N+](=O)[O-]`, the growth is 53.6%.

For `CCCS(=O)(=O)Nc1cccc(Nc2ncnc3cc(NC(=O)CCl)ccc23)c1Cl`, the growth is -41.8% (active).

For `CCCC1Cc2cc(-n3nc(C)c4c3CC(C)(C)CC4=O)cc(NC3CCC(O)CC3)c2C(=O)N1` (stereo not given), the growth was 46.9%.

For the compound `Cn1cc(-c2nc(-c3c[nH]c4c(Cl)nccc34)cs2)c2ccccc21`, the growth was 87.1%.

As for `Nc1nc(Nc2ccc([N+](=O)[O-])cc2O)nc(C(Cl)(Cl)Cl)n1`, the growth is 73.6%.

Turning to `Cc1nc2cccc(NCc3ccc(C(=O)NO)cc3)c2c(=O)n1-c1ccccc1`, the growth is 17.5%.

For `Nc1ncc(-c2ccc3ncnc(N4CCc5cc(F)c(Cl)cc54)c3c2)cc1C(F)(F)F`, the growth was 20.4%.

As to `COc1ccc(-c2cn(Cc3ccc4c(Br)cc(Br)c(O)c4n3)nn2)cc1`, the growth is 65.1%.

For `COc1ccc(/C=N\NC(=O)c2ccc3nc(-c4ccc(Cl)cc4)[nH]c3c2)cc1`, the growth is 23.3%.

Turning to `CCOC(=O)C#Cc1c(CC(=O)OCC)nnn1[C@H]1O[C@@H](CO)[C@@H]2OC(C)(C)O[C@@H]21`, the growth was 38.2%.

In the case of `[2H]C([2H])([2H])Oc1c(F)cccc1/C=C/C(=O)/C=C(O)/C=C/c1cccc(F)c1OC([2H])([2H])[2H]`, the growth is 83.8%.

As for `CCOC(=O)C1=CCC(n2cc(F)c(=O)[nH]c2=O)O1` (stereo not given), the growth was 98.5%.

Turning to `CCN(CC)c1ccc(/C=N/NC(=O)c2ccccc2Nc2ccnc(C(F)(F)F)c2)c(O)c1`, the growth is 22.3%.

As for `CN(C)c1ccc(/C=N/NC(=O)CSc2nc3sc4c(c3c(=O)n2-c2ccccc2)CCCCC4)cc1`, the growth is 61.5%.

Regarding `Cn1cc(-c2nc(-c3c[nH]c4ccncc34)cs2)c2cc(F)ccc21`, the growth was -52.2% (active).

Turning to `COc1ccc(/C=C\c2cc(OC)c(OC)c(OC)c2)cc1OCC(=O)Nc1nc2ccccc2s1`, the growth was 18.5%.

Turning to `O=c1c2cccc3c(N4CCOCC4)ccc(c32)c2nc3ccccc3n12`, the growth is 38.1%.

As for `O=C1CCc2c(sc3[nH]c(=S)n(-c4cc(C(F)(F)F)cc(C(F)(F)F)c4)c(=O)c23)C1`, the growth was -34.6% (active).

Consider `CN1CCN(CC(=O)N(C)c2ccc(N=C(c3ccccc3)c3c(O)[nH]c4ccc([N+](=O)[O-])cc34)cc2)CC1`, for which the growth was 89.7%.

With `O=C1OCC2=C1C(c1cccc(F)c1)c1cc3c(cc1N2CCO)CCC3` (stereo not given), the growth is 52.6%.

On to `COc1ccc(S(=O)(=O)N(C)c2oc(-c3ccc(Cl)cc3)nc2C#N)cc1`, for which the growth was 74.5%.

For the compound `Cc1oc2ccc(O)c(CN3CCCCCC3)c2c1C(=O)Nc1ccc(C(F)(F)F)cc1`, the growth is 74%.

As to `CCOC(=O)c1c(C)c2c(n1Cc1ccccc1)CSc1cc(C#N)c(=O)[nH]c1-2`, the growth is 69.2% [100 µM].

With `CC1=C(C(=O)OCc2ccccc2)C(c2ccc3c(c2)OCO3)n2c(nc3ccccc32)N1` (stereo not given), the growth is 40.9%.

Consider `CNc1nc2ncc(-c3c(C)noc3C)cc2n1Cc1ccccc1`, for which the growth is 54.1%.

As for `CN1CCN(Cc2ccc(NC(=O)c3cncc(C#Cc4cnc(N)c5ccc(C#N)cc45)c3)cc2C(F)(F)F)CC1`, the growth is 10.4%.

Turning to `COC(=O)c1c(C(=O)OC)c2ccc3c4ncccc4ccc3n2c1C(=O)c1ccc(C)cc1`, the growth was 54.4%.

With `Cc1[nH]c(C2CC(c3ccc(C(F)(F)F)c(F)c3)=NN2C)c(C)c1C(=O)NCC(F)(F)F` (stereo not given), the growth was 93.9%.

As for `CCCn1cnc2c(c1=N)C(c1ccc(Cl)cc1)c1sc3c(F)cccc3c1O2` (stereo not given), the growth was 64.6%.

As to `COc1cc(/C=C2\CN(S(=O)(=O)c3ccc(C)cc3)C/C(=C\c3cc(CN4CCCC4)c(O)c(OC)c3)C2=O)cc(CN2CCCC2)c1O`, the growth was 40%.

As for `COc1cc2c(c(OC)c1OC)CCC(c1cccc(C(=O)Nc3ccc([N+](=O)[O-])cc3)c1)O2` (stereo not given), the growth was 9.09% (active).
